High-throughput results as filed in PubChem.
PINK1 expr mod – A Quantitative High throughput Screen to Identify Chemical Modulators of PINK1 Expression; PINK1 immunofluorescence, high-content cytometry, 24 h; Potency, µM (doses to about 76.6 µM), without a hit: at the top dose activation (PINK1 increase), usual class: activators; 0.2% of 410,000 active; AID 624263, 2012; active = well fitted activation curve with a large enough effect; inconclusive = small, poorly fitted or top-dose-only effect; cell line not stated here; note: % of control where 0% means no effect; nearly all actives have a fitted effect of over 65% in size
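A stable cell line was treated with compounds at 5 concentrations for 24 hours, with CCCP as control. PINK1 levels and mitochondrial localization were measured by immunofluorescence with mitochondrial, cell and nuclear markers after fixation, read by laser-scanning cytometry.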
SW480 rereplic – A quantitative high throughput screen for small molecules that induce DNA re-replication in SW480 colon adenocarcinoma cells. Potency, µM (series often up to 46.1 µM), for inactives: at the highest dose re-replication activation, hits mostly activators. 1.8% of 340,000 active. SW480 DNA re-replication, Hoechst DNA content imaging, 48 h. AID 624297, 2012; note: % of control where 0% means no effect; nearly all actives have a fitted effect of over 55% in size
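DNA re-replication was detected as more nuclei of elevated Hoechst intensity after 48 hr exposure to compound (23 nL pinned per well of 250 cells).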
KB-3-1 cytotox – qHTS assay for MDR1-selective chemotherapeutics: Primary screen using the parental adenocarcinoma cell KB-3-1 | 1.4% of 400,000 active | Potency, µM (highest dose often 46.1 µM), actives largely listed as cytotoxic | KB-3-1 viability, CellTiter-Glo ATP luminescence, 72 h; note: % is set by controls: 0 for no effect and ±100 for the full control effect; nearly all actives have a fitted effect of over 60% in size
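Cytotoxicity measured as CellTiter-Glo luminescence after 72 h at 37 C. Compound titrations were pinned onto drug-naive KB-3-1 parental adenocarcinoma cells grown in DMEM with 10% FBS, and normalized data fitted to concentration-response curves.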
KB-V1 MDR tox – qHTS assay for MDR1-selective chemotherapeutics: Primary screen using the drug-selected MDR subline cells KB-V1; KB-V1 MDR cells viability, CellTiter-Glo, 72 h; Potency, µM (doses to about 46.1 µM), usual class: cytotoxic; 3.4% of 400,000 active; AID 1347076, 2019; note: % is set by controls: 0 for no effect and ±100 for the full control effect; nearly all actives have a fitted effect of over 60% in size
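Compound-treated KB-V1 multidrug-resistant cells, 72 h, 37 degrees C; viability by CellTiter-Glo. Fitted qHTS curves give the values.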
TSG101-PTAP inh – qHTS Assay for Iinhibitors of HIV-1 Budding by Blocking the Interaction of PTAP/TSG101; 340,000 tested, under 10 active; Tumor susceptibility gene 101 protein (Homo sapiens), Q99816; Potency, µM (series often up to 115 µM), without a hit: top-dose activity change, negative = inhibition, hits mostly inhibitors; Fluorescence polarization, FITC-PTAP peptide / Tsg101 binding; active = well fitted inhibition curve with a large enough effect in the main read-out, with a control signal flat, not every such curve was filed as active; inconclusive = small, poorly fitted or top-dose-only effect, or effect the other way, or a change in a side signal; inactive = no such curve, though single readings can be large or run the other way; note: % of control where 0% means no effect
Target sequence (Q99816 whole entry, looked up): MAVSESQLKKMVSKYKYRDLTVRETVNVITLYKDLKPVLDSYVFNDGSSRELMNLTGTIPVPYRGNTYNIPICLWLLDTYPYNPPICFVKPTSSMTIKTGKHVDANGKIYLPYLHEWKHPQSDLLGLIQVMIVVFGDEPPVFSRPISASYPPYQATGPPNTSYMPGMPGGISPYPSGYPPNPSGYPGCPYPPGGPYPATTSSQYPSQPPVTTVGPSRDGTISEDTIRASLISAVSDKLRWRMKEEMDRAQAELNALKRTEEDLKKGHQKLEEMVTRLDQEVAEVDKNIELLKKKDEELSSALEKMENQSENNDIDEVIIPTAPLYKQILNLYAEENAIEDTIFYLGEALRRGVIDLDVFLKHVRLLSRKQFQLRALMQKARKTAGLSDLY
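Steps: Tsg101 binding domain dispensed (10 uM final), compounds pinned in DMSO, FITC-labeled PTAP-motif peptide added (50 nM final); after 20 min binding at room temperature, polarization measured.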
MCF10A rerep – A quantitative high throughput screen for small molecules that induce DNA re-replication in MCF 10a normal breast cells; AID 624296, 2012; 2.9% of 350,000 active; Potency, µM (series often up to 46.1 µM), inactives show at the highest dose activity, positive = re-replication, hits mostly activators; MCF 10A DNA re-replication, Hoechst nuclear intensity, 48 h; note: % of control where 0% means no effect; nearly all actives have a fitted effect of over 50% in size
Active calls of the source: *; i = inactive; ? = inconclusive; . = not tested or not shown; [ ] = dose if it differs, or a comment. Shown are actives, neighbours in structure and some others; about 6.8% of the full set was active somewhere. Unless noted, calls come from the whole dose curve; as a rule, active = well fitted curve in the direction sought with a large enough effect; inconclusive = small, poorly fitted or top-dose-only effect, or another doubt; inactive = no such curve, though single readings can be large; an effect the other way counts as inactive or inconclusive. Potency is the fitted concentration of half-maximal effect.

SMILES | PINK1 expr mod | SW480 rereplic | KB-3-1 cytotox | KB-V1 MDR tox | TSG101-PTAP inh | MCF10A rerep
CC(=O)n1cc(C=O)c2ccccc21 | 2% | . | ? | ? | . | .
Clc1ccc(Oc2cnns2)c(Cl)c1 | 0% | -1% | i | i | -11% | 5%
O=C(c1ccc2c(=O)n(-c3ccccc3)c(=S)[nH]c2c1)N1CCCCC1 | 2% | -3% | 7.3µM* | ? | -4% | ?
CCn1c(SCC(=O)N2CCCCCC2)nc2ccccc2c1=O | 1% | 5% | i | 9.2µM* | -10% | ?
O=C(COc1ccc(Cl)cc1)Nc1ccccc1C(=O)OCc1cc(=O)n2ccsc2n1 | 0% | . | i | i | . | .
CCn1c(=O)sc2cc(NC(=O)c3cccc(OC)c3)ccc21 | 1% | . | i | i | . | .
Cc1cccc(N2CCN(C(=O)c3cccc(N4CCCC4=O)c3)C(C)C2)c1 (stereo unspecified) | 3% | ? | 2.6µM* | ? | -6% | 1.5µM*
Cc1oc2c(C)c(O)ccc2c(=O)c1-c1ccc2ccccc2n1 | ? | 6% | i | ? | -12% | 10%
CCCOC(=O)c1cccc(Nc2nc(C(=O)OCC)nc3ccccc23)c1 | 10% | . | i | ? | . | .
CN(C)C(CNC(=O)c1cccc(S(=O)(=O)NCc2ccccc2)c1)c1ccccc1 (stereo unspecified) | -1% | 6.5µM* | i | i | -2% | ?
COc1ccc(N2C(=O)C(CC(=O)Nc3ccccc3)N(CCC3=CCCCC3)C2=O)cc1 (stereo unspecified) | 3% | . | i | i | . | .
Cc1ccc(CNc2ncnc3sc(C(=O)N4CCC[C@H]4C(N)=O)c(C)c23)o1 | -1% | . | . | . | . | .
CCCc1cc(=O)oc2cc(C)cc(O)c12 | 7%[38.3 µM] | -5% | 15µM* | 13µM* | -4% | ?
Cc1cccc(NC(=O)C(=O)NCC(c2cccnc2)N2CCc3ccccc3C2)c1C (stereo unspecified) | 2% | . | ? | i | . | .
Cc1cc2n(n1)CCC(=O)N2Cc1ccc(C(=O)Nc2ccc(F)cc2F)cc1 | 10% | . | . | . | . | .
OC(CN1c2ccccc2Sc2ccccc21)Cn1nnc2ccccc21 (stereo unspecified) | -2% | 16% | ? | 16µM* | -4% | ?
O=C(CCCCCn1c(=S)[nH]c2ccc(N3CCOCC3)cc2c1=O)NCc1ccccc1Cl | ? | ? | i | i | 1% | 18µM*
